Test results reported in PubChem BioAssay (NCATS).
Records with an inconclusive call do not appear. Active and inactive are the calls of the source. The call rests on the fitted dose curve; in most records, active means well fitted inhibition curve with a large enough effect; inconclusive means small, poorly fitted or top-dose-only effect; inactive means flat fitted curve, though single readings scatter.

Columns and labels:
Test in all cases: Cytotoxic Profiling of Annotated Libraries Using Quantitative High-Throughput Screening (AID 1296008); further: nearly all actives have a fitted effect of over 60% in size
Settings in all cases: Five cell lines viability, CellTiter-Glo ATP luminescence, 48-72 h; max response: hits give low values
CRL-7250 = system: CRL-7250
Method in brief: (§1)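 Compounds were pin-transferred onto cells and incubated 48 or 72 hr at 37 degree Celsius, 95% humidity. CellTiter-Glo was added, plates sat 10 min at room temperature, then ATP-coupled luminescence was imaged as the viability read-out.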

HEK293 = system: HEK293
Method in brief: as §1

HaCat = system: HaCat
Method in brief: as §1

KB-3-1 = system: KB-3-1
Method in brief: as §1

NIH3T3 = system: NIH3T3
Method in brief: as §1
On the % scale 0 is the no-effect control and ±100 the full control effect; potency means the concentration at half of the fitted maximal effect.

O=C(/C=C/N1C[C@@H]2C[C@@H]1CN2c1ccccn1)c1ccccc1O
inactive: outcome (CRL-7250) | max response (HEK293) 4.78% | max response (HaCat) 3.55% | outcome (KB-3-1) | outcome (NIH3T3)

CC1=C(CCC(C)O[C@@H]2O[C@H](CO)[C@@H](O)[C@H](O)[C@H]2O)C(C)(C)CC(O)C1 (stereo not given in full)
inactive: max response (CRL-7250) -1.39% | max response (HEK293) 1.2% | max response (HaCat) -0.421% | max response (KB-3-1) 1.93% | outcome (NIH3T3)

C=C1C2CCC3CC2(CC(O)C2(O)C1CC(OC1OC(CO)C(O)C(O)C1O)C2(C)C)CC3(C)O (stereo not given)
inactive: max response (CRL-7250) -0.056% | max response (HEK293) 4.37% | max response (HaCat) -5.66% | max response (KB-3-1) -0.357% | outcome (NIH3T3)

CC(C)[C@@H](C(=O)O)N1Cc2c(cc(O)c3c2O[C@]2(C3)[C@H](C)CCC3C(C)(C)[C@H](O)[C@H](O)C[C@@]32C)C1=O (stereo not given in full)
inactive: max response (CRL-7250) 2.63% | max response (HEK293) -15% | max response (HaCat) 2.56% | max response (KB-3-1) 3.13% | outcome (NIH3T3)

CC(=O)O[C@@H]1[C@H](OC(C)=O)C[C@@]2(C)C(CC[C@@H](C)[C@]23Cc2c(O)cc4c(c2O3)CN([C@@H](CCC(=O)O)C(=O)O)C4=O)C1(C)C (stereo not given in full)
inactive: max response (CRL-7250) -2.81% | max response (HEK293) -1.84% | max response (HaCat) -30.9% | max response (KB-3-1) 5.86% | outcome (NIH3T3)

Cc1c(O)cc2c(c1O)COC1(O)CCCOC21 (stereo not given)
inactive: max response (CRL-7250) -4.56% | max response (HEK293) -1.54% | max response (HaCat) -19.1% | outcome (KB-3-1) | outcome (NIH3T3)

C[C@@H]1C[C@@H](O)[C@@]23CO[C@]2(CO)CCC[C@@H]3[C@@]12C[C@@H](c1ccoc1)OC2=O
inactive: max response (CRL-7250) -8.12% | max response (HEK293) 2.85% | max response (HaCat) -3.9% | max response (KB-3-1) 7.05% | outcome (NIH3T3)

CC1(C)[C@@H]2CC=C(CO[C@@H]3O[C@H](CO[C@@H]4OC[C@H](O)[C@H](O)[C@H]4O)[C@@H](O)[C@H](O)[C@H]3O)[C@H]1C2
inactive: max response (CRL-7250) 0.583% | max response (HEK293) 2.49% | max response (HaCat) -0.954% | outcome (KB-3-1) | outcome (NIH3T3)

CC(C)C(NC(=O)c1ccc(O)cc1)C(=O)N1CCCC1C(=O)Nc1c(O)cccc1C(=O)O (stereo not given)
inactive: max response (CRL-7250) -0.89% | max response (HEK293) -9.61% | max response (HaCat) -4.47% | max response (KB-3-1) 5.36% | outcome (NIH3T3)

CC1(C)CC[C@]2(C(=O)O)CC[C@]3(C)C(=CCC4[C@@]5(C)C[C@@H](O)[C@H](O)[C@](C)(CO)C5CC[C@]43C)[C@@H]2[C@@H]1O (stereo not given in full)
active: Potency (HEK293) 7.96 µM
inactive: outcome (CRL-7250) | max response (HaCat) 1.54% | max response (KB-3-1) -5.13% | outcome (NIH3T3)

O=C(O)c1ccnc2cc(-c3nc4ccccc4n3CCN3CCCCC3)sc12
inactive: max response (CRL-7250) 1.05% | max response (HEK293) 2.48% | max response (HaCat) -0.587% | max response (KB-3-1) 2.06% | outcome (NIH3T3)

COc1ccc(C2C(C(=O)O)C(C(=O)O)C2c2ccc(OC)cc2O[C@@H]2O[C@H](CO)[C@@H](O)[C@H](O)[C@H]2O)c(O[C@@H]2O[C@H](CO)[C@@H](O)[C@H](O)[C@H]2O)c1 (stereo not given in full)
inactive: max response (CRL-7250) -9.53% | max response (HEK293) -17.5% | max response (HaCat) 0.767% | max response (KB-3-1) -1.86% | outcome (NIH3T3)

CC(C(=O)Nc1cc(C#N)ccc1CCCC(=O)O)c1ccc(F)c2ccccc12 (stereo not given)
inactive: max response (CRL-7250) -4.54% | max response (HEK293) -6.85% | max response (HaCat) -4.32% | max response (KB-3-1) 5.51% | outcome (NIH3T3)

C=C1CC[C@@]2(OC1)O[C@H]1CC3C4CC=C5C[C@@H](O[C@@H]6O[C@@H](C)[C@H](O)[C@@H](O)[C@H]6O)C[C@@H](O[C@@H]6O[C@H](C)[C@H](O)[C@H](O)[C@H]6O[C@@H]6O[C@@H](C)[C@H](O)[C@@H](O)[C@H]6O)[C@]5(C)C4CC[C@]3(C)[C@H]1[C@@H]2C (stereo not given in full)
inactive: outcome (CRL-7250) | max response (HEK293) 1.18% | max response (HaCat) -14.8% | max response (KB-3-1) 5.01% | outcome (NIH3T3)

Cc1cc(O[C@@H]2O[C@H](COC(=O)CC(=O)O)[C@@H](O)[C@H](O)[C@H]2O)c(C(C)C)cc1O
inactive: max response (CRL-7250) 0.0068% | max response (HEK293) -1.41% | max response (HaCat) 0.109% | max response (KB-3-1) -13.3% | outcome (NIH3T3)

C=C[C@H]1[C@H](O[C@@H]2O[C@H](CO)[C@@H](O)[C@H](O)[C@H]2O)OC=C(C(=O)OC)[C@H]1CC=O
inactive: max response (CRL-7250) 3.16% | max response (HEK293) -0.876% | max response (HaCat) 4.35% | outcome (KB-3-1) | outcome (NIH3T3)

C=CC1(C)C=C2CC[C@H]3[C@@](C)(C(=O)O)CCC[C@]3(C)C2CC1 (stereo not given in full)
inactive: max response (CRL-7250) -9.61% | max response (HEK293) 2.61% | max response (HaCat) 3.4% | max response (KB-3-1) 5.04% | outcome (NIH3T3)

Cc1occc1C(=O)n1ccnc1
inactive: max response (CRL-7250) -1.62% | max response (HEK293) 0.475% | max response (HaCat) 4.32% | max response (KB-3-1) 0.152% | outcome (NIH3T3)

COc1cc2nc(=NC(=O)c3cccnc3)n3c(c2cc1OC)NCC3
active: Potency (HaCat) 16.4 µM
inactive: max response (CRL-7250) 4.99% | max response (HEK293) -3.57% | outcome (KB-3-1) | outcome (NIH3T3)

N#Cc1ccc(C2CCCc3cncn32)cc1 (stereo not given)
inactive: max response (CRL-7250) -28.9% | max response (HEK293) -80.6% | max response (HaCat) 3.15% | outcome (KB-3-1) | outcome (NIH3T3)
